108 sequences from PubChem BioAssay AID1508600 (Functional Genomics Laboratory (NCATS/FGL), 2020) can be followed below.

Screen size: about 53,000 sequences; about 3,700 (7%) were called active. The full list was thinned out, with actives kept by preference. Unmarked numbers belong to inactive results.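 How the source made its calls: active means gene knockdowns whose robust z-score for IL-1 alpha signal is at least 2 or at most -2, so actives lie on both sides; inactive means the rest.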

The nature of the assay: Components of the Cytosolic LPS Sensing Pathway: Gene Identification via Genome-wide siRNA Screen.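 Further: robust z of the log signal after scaling to non-targeting control siRNA wells of the plate.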 Particulars: RAW264.7 macrophages, IL-1a HTRF, actives lie on both sides, screened at 100 nM (by protocol), cells primed 5 h with Pam3CSK4 first. An outline of the steps: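 Supernatant IL-1a by HTRF from RAW264.7 cells primed with Pam3CSK4 (5 hours) and transfected with LipidA (24 hour) after 48h siRNA knockdown at 100 nM; cell viability checked with CellTiter-Glo.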
For orientation: TR-FRET usually uses a lanthanide donor and a delayed reading to cut background.
In the case of GGUACCAACGUGUAUGGCATT against Gpaa1, the z-score was 0.182.

In the case of GGGUAACACCUCAAGUUCATT against Rhag, the z-score is 2.33 (active).

Consider GAGAAACAACAAUUUGGGATT against Gm20815, for which the z-score was 2.07 (active).

Consider GGUGGCAGACAUUUCAACATT against Ifi27, for which the z-score is 1.54.

Take GGAGCACAAUAGUAAACUATT against Polr1a: the z-score is 2.78 (active).

Take GGGUAUUUUACCACUACUUTT against Psg23: the z-score is 0.32.

As for CGUUUCUCAGCAAACUUACTT against Il17a, the z-score is 0.669.

GGCUUUUGAAGUAAAUACATT against Pcdhb14: the z-score was 2.65 (active).

Regarding “GGCUAUCAUGAACUUGGAUTT against Gpd2”, the z-score is -0.57.

GGAAGCCAAAGAGAAACAATT against Ighmbp2: the z-score was -0.0223.

As for CCAAGUUCGUGACAAACAUTT against Trpv1, the z-score was -0.0275.

For the sequence GGAAUGUUACAUUUCAGUUTT against Adam1a, the z-score was 2.15 (active).

Consider GCUCUAGGAAUCCAAAUAUTT against 9930014A18Rik, for which the z-score was 0.8.

GGUCAAGUGUAACAAAGAATT against Bcorl1: the z-score is -0.417.

On to GGUGAAGAGACUGGAGAACTT against Cavin2, for which the z-score is -0.277.

Consider CCGUCAUCUACACCUAUUUTT against Olfr525, for which the z-score was 0.102.

For GCAGGAAUGCGGUAUAAACTT against Inpp5f, the z-score was 0.707.

With GGAAAUCAGUGAACAUCUUTT against Tshr, the z-score was 0.525.

CGAACGGAAAAAUGGAAGUTT against Mrtfb: the z-score was 0.784.

On to GGAGCAGAUUAAAUCCCUGTT against Krt8, for which the z-score is 2.46 (active).

With “GCCAGUGCUGGUUUGAAAUTT against Clip4”, the z-score was 1.67.

As to GGACAUCAUAUUCGUUUUCTT against C130026L21Rik, the z-score was 1.12.

Turning to GCUGAACGGUCUCAAACAGTT against Cdca3, the z-score is 0.395.

CCUUCAACCUUCGAGAUACTT against Kcnh2: the z-score was -0.417.

Regarding CCAUAAAUGAGUCUUCAUUTT against Bnip5, the z-score is -0.0535.

As for GGCUUCCCGGAGUAACAAUTT against Dlgap1, the z-score is -0.742.

Consider GGUGGUAUCACCUCUAUCATT against Cfap52, for which the z-score is -2.49 (active).

On to GGUUGCUCAGAUUCAGAAUTT against Isy1, for which the z-score was -1.53.

Regarding GGAAGUGGUCCACCUGAUCTT against Mms19, the z-score is -0.324.

Consider CCGGCUUAUGCUCAACUUCTT against Bpifb1, for which the z-score was 0.29.

GCGGUGCCAAAGGUAUUAATT against Rad51ap1: the z-score is -0.0801.

On to CCUGCUCCUUACAUCUCGCTT against Foxred2, for which the z-score was 1.51.

On to CGGGAUGACUACAAUCUGGTT against Ssbp3, for which the z-score was -2.17 (active).

For the sequence GAGCAGAGGAUUGAUGCACTT against Nlrp4g, the z-score is 0.918.

Turning to GGAGAAAGCUGCUCAUGAATT against Caml, the z-score was -0.477.

For GGAGUUCACGGAUCUUGAGTT against Ppp1r37, the z-score was 0.226.

Turning to GGGACUAUGACAAAACAGCTT against Atad2, the z-score is 0.0122.

As for GGGAUAAAGAGAGACCCAATT against Flywch1, the z-score is 0.889.

GGAAACAUCCAAGAAAAAUTT against Ap1s2: the z-score is -0.489.

GCCGACAGAUUGAAAUUCGTT against Supv3l1: the z-score was 2.79 (active).

As for “CCAAAUCGCUUCACAUAAUTT against Atp6v1g2”, the z-score is -1.1.

Take GGAGAACAAGGCAAAAGAATT against Mindy4: the z-score was -0.945.

As for GGAACAGAGCCUUUCUCAGTT against Rnf183, the z-score was -0.153.

Turning to GGAAAUCUUUGAGUUUGAATT against Clca1, the z-score is -0.0578.

As to GGACCUGGAGAAAUUGAAGTT against Nlrp6, the z-score is 1.82.

Regarding GGCCAUUAUUCGUGAGUUGTT against Armc10, the z-score was 2.11 (active).

With GGAUGUGGUUCAGAAGGCCTT against Stab1, the z-score was -0.29.

Turning to GGUUCAAAGGUGAUGGUGUTT against Dab2, the z-score was 0.273.

Take GGCCUUGAAUGAGCAUCAUTT against Krr1: the z-score was 0.548.

GGAUCUCCAGAGCAGAAAATT against Nckap5: the z-score is -1.64.

In the case of GGUGAAGCCAGUUUCUUUATT against Traf3ip2, the z-score was 0.107.

Turning to GGGAGGGUGUGCAAAAGUUTT against Arl4d, the z-score is 1.26.

As for GGCAUCCAUCAACAACAGGTT against Ahsa1, the z-score was -0.925.

In the case of GGAAGAGGAAUAUUACCAGTT against Marveld3, the z-score was -2.16 (active).

With GGCUGUCCAGACUAGUUCUTT against Lsm14b, the z-score is -0.317.

With GCAGCUCCUUUAUACCCACTT against Mxra7, the z-score was -1.25.

Take GCUUUAUGGGAGACAAAGGTT against 1700022I11Rik: the z-score was 2.53 (active).

Consider CCACUGUGCAAGAAGCACGTT against Ldb3, for which the z-score was -0.129.

Turning to GCGCAGGUUCAAUGUGGAUTT against Prodh, the z-score was 1.72.

For the sequence GCCUUUGCAUGGCAGUCUATT against Zfp825, the z-score was -0.716.

GGGUGACCUAAUCCAGUGUTT against Neurog3: the z-score was 2.5 (active).

Consider GGAUGUACGGAAGCGAUUCTT against Gmpr2, for which the z-score was 0.404.

As to CCUUUGAUUCACAAUGGUUTT against Smad4, the z-score is -0.0886.

For the sequence GGGAGUUAUAUAAAUGCAUTT against Taf7l, the z-score was -1.13.

Consider GCUCUGCUGUGUUAUAUGGTT against C330011M18Rik, for which the z-score is 0.144.

As to GCUCAAACGAAAUGAUUCATT against Gys2, the z-score is 2.01 (active).

As to CUCUAUCUCAUUGCAGUCCTT against Olfr671, the z-score is -0.0809.

On to GAGAACUCUCUAAACAAGUTT against Cks2, for which the z-score was 0.714.

As to GGACGAGUGCCUGUUUUCATT against Med8, the z-score is 4.09 (active).

As for GCUCCUUGGGCGAUUUCAGTT against Aggf1, the z-score was 0.265.

Turning to GGAAGAAGCACAAUUUGAATT against Selenof, the z-score is -0.946.

On to GAGUGAUGCGCAUUUCGAGTT against Sf3b5, for which the z-score was -2.53 (active).

Regarding GAUCUGGUAUGUUUGUGACTT against Olfr1414, the z-score was -1.14.

With GGGAGCAACUGUGUCAAAUTT against Tspan10, the z-score was 1.06.

Consider GCAGAUCAAUGGAUUCACCTT against Olfr57, for which the z-score is -1.51.

As for CCACUUUAAAGGCUCUUCUTT against H3c8, the z-score was -2.17 (active).

GGCAUCAAGUUCUAUCUGUTT against Slc6a11: the z-score is -0.704.

Regarding GGGAGAUUCAUUUUCCCAGTT against Rnf43, the z-score is 0.0663.

Take CGUAGAGCUCAGAGAAUUCTT against Dhx58: the z-score is 0.614.

As for GGUUGACACUCUGAGGGAATT against Pld2, the z-score is -0.175.

Consider CCUGGAGGAGUAUUUACACTT against H2-Ob, for which the z-score was -1.17.

Regarding GCAGCUUUUUGAGGUGUUATT against Slc9a7, the z-score was 3.07 (active).

On to GGUACAAGAUAUUGUGAAATT against Fgd3, for which the z-score was 0.0612.

As to GGUGCAGUUUCUCCUCUUUTT against Pla1a, the z-score is 2.09 (active).

As to GCUAGGUAUCUAAGGAUAUTT against Fig4, the z-score was -0.579.

In the case of CGUAGAGAUCAGUUCAAUGTT against Clock, the z-score is -1.36.

Turning to GCAUCCCUUCCGAGAAACATT against Bag6, the z-score is 0.916.

Regarding GCGAAUUCGAAAGCUAUGATT against Arhgef10, the z-score is -2.19 (active).

As to GGCUCAGUACUUUCUAAAATT against Vmn1r72, the z-score was -0.637.

Turning to GGGAAACAAAUUGUUUGCATT against Dnaaf4, the z-score was -0.461.

For the sequence GGAAAAAAUCAAGAGUGAATT against Fam50a, the z-score was -0.157.

For the sequence GGGACACAUACUGUAGUAUTT against Pspc1, the z-score was 0.00343.

On to GGUGCUUUUUUUGGAUCAATT against Olfr507, for which the z-score is -1.05.

Turning to CCAAGUGACUUUAAGGAUGTT against Pcolce, the z-score is 0.759.

For the sequence GGAGCUUGAUUCGAAGCCUTT against Bik, the z-score is -0.364.

Take GCUCUUCCGAUUAAUGCAGTT against Gabra6: the z-score is 2.87 (active).

As to GGUGACUUCCACUCUAACUTT against Sohlh2, the z-score is -2.57 (active).

Take GGAGCAGAUGAGAUCCAAGTT against Cdc42se1: the z-score is -0.256.

Turning to AUGGAAUCCAGUAUAGAGCTT against Cep44, the z-score was 0.713.

For GGCACAUUCAACAACAUUUTT against Zfp592, the z-score was 1.61.

Take CCAAAAGAGUUUUACAGGGTT against Lhx9: the z-score is -0.119.

As to CCAUUAACGUAAAUUCUGUTT against Ankrd13c, the z-score is -0.971.

With GGAACUUCAUAAACACUUGTT against Oas3, the z-score was -0.545.

In the case of GCCUCCUACUGGUUCCAAATT against Commd7, the z-score was 2.05 (active).

Consider GCCAACAGAAAUAAGCCUUTT against Sorcs1, for which the z-score was 0.221.

For “CCUUUUGAUGCAUCCCGUCTT against Bpifb3”, the z-score is 0.709.

As to CCAGUACCCGUCUGAAAAGTT against Olfr215, the z-score was -0.457.

On to “GGUCCUAGGCCUACUCAUCTT against Cd46”, for which the z-score was -0.318.
